Assay results from the supplement of paper PMC8726507.
Unmarked numbers belong to inactive results.

Tested on: Plasmodium falciparum NF54-HGL (transmission to Anopheles stephensi)
Assay: percentage of barcode signal found in uninfected mosquitoes (transmission-blocking activity); higher = stronger blocking of transmission to mosquito, active = 80 or more
Settings: gametocyte preincubation time 24 h, readout time post-feed 8 days
Procedure: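 The mixture was fed to Anopheles stephensi in 96-well plates as blood meals tagged with DNA-barcoded Asaia bacteria. Eight days later, mosquitoes were classed infected or uninfected by luminescence (mean + 5 SD of unfed controls). Barcodes were quantified by Luminex MagPlex-TAG in the pooled uninfected and infected Asaia cultures, background-corrected, and the score is % of barcode signal in uninfected mosquitoes = 100*Iu/(Iu+Ii).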

SMILES: CN1CCN(c2nccc3nc(-c4ccc(F)c(F)c4)[nH]c23)CC1
- percentage of barcode signal found in uninfected mosquitoes (10 µM): 97.2% (active)

SMILES: CCOc1ccc2cc(-c3nn(CC4CCN(C)CC4)c4ncnc(N)c34)ccc2c1
- percentage of barcode signal found in uninfected mosquitoes (10 µM): -7.02%

SMILES: O=C(NC1CC1)c1ccc(CSCc2ccccc2Cl)o1
- percentage of barcode signal found in uninfected mosquitoes (10 µM): 36.9%

SMILES: CN1CCN(c2nccc3[nH]c(-c4cccc(F)c4)cc23)CC1
- percentage of barcode signal found in uninfected mosquitoes (20 µM): -0.815%

SMILES: CCCCOC(=O)Nc1cc2nc(C3CCCCC3)[nH]c2cc1N1CCCC1
- percentage of barcode signal found in uninfected mosquitoes (20 µM): 33.9%

SMILES: CCC(NC(=O)c1ccccc1NC(=O)c1ccc(C)cc1)C(=O)OC (stereo not drawn)
- percentage of barcode signal found in uninfected mosquitoes (20 µM): 95.2% (active)

SMILES: COc1ccc(C(=N)N)cc1-c1cn(-c2ccc(C(=N)N)cc2)nn1
- percentage of barcode signal found in uninfected mosquitoes (20 µM): 2.56%

SMILES: CCCn1nnc(NC(=O)COc2ccc(C3CCCCC3)cc2)n1
- percentage of barcode signal found in uninfected mosquitoes (10 µM): 3.33%

SMILES: COc1cccc(CC(=O)N2CCC(n3c(C)nc4ccc(F)cc43)CC2)c1
- percentage of barcode signal found in uninfected mosquitoes (20 µM): 31.2%

SMILES: CC(C)(C)C1CCC(CC2=C(O)C(=O)c3ccccc3C2=O)CC1 (stereo not drawn)
- percentage of barcode signal found in uninfected mosquitoes (10 µM): 83.7% (active)

SMILES: CN1CCC(c2cc(-c3ccncc3)c(-c3ccc(F)cc3)[nH]2)CC1
- percentage of barcode signal found in uninfected mosquitoes (20 µM): 78.1%

SMILES: COc1ccc(-c2cnc3ccc(N4CCCC4)nn23)cc1OC
- percentage of barcode signal found in uninfected mosquitoes (10 µM): 75.3%

SMILES: CC(C)(C)n1nc(-c2ccccc2)c2c(N)ncnc21
- percentage of barcode signal found in uninfected mosquitoes (10 µM): -3.29%

SMILES: N=C(N)Nc1ccc(-c2ccc(-c3ccc(N=C(N)N)c(Cl)c3)o2)cc1Cl
- percentage of barcode signal found in uninfected mosquitoes (10 µM): 101% (active)

SMILES: O=C(NCc1ccco1)N1CCN(Cc2ccc(Cl)s2)CC1
- percentage of barcode signal found in uninfected mosquitoes (10 µM): 0.794%

SMILES: COc1ccc(N(CCc2cccc(C)n2)C(C)=O)cc1
- percentage of barcode signal found in uninfected mosquitoes (20 µM): 0.592%

SMILES: CC(=O)Oc1ccccc1C(=O)Nc1ncc([N+](=O)[O-])s1
- percentage of barcode signal found in uninfected mosquitoes (10 µM): 8.87%

SMILES: Cc1nn(C)cc1C(C)Nc1nncc(-c2ccc(C(F)(F)F)cc2)n1 (stereo not drawn)
- percentage of barcode signal found in uninfected mosquitoes (20 µM): 89.3% (active)

SMILES: CC1=Nc2ccc(Cl)cc2C(O)(c2ccc(C)cc2)N1CCN1CCCCC1 (stereo not drawn)
- percentage of barcode signal found in uninfected mosquitoes (10 µM): 83.9% (active)

SMILES: Cc1cc(O)nc(-n2nc(C)cc2C)n1
- percentage of barcode signal found in uninfected mosquitoes (20 µM): 70.1%

SMILES: CC(C(=O)N1CCCC1)N1CCN(S(=O)(=O)c2ccc(C(C)(C)C)cc2)CC1 (stereo not drawn)
- percentage of barcode signal found in uninfected mosquitoes (20 µM): 0.922%

SMILES: O=C(Nc1nnc(-c2ccc(Cl)cc2)o1)c1cccc(C(F)(F)F)c1
- percentage of barcode signal found in uninfected mosquitoes (10 µM): -0.664%

SMILES: Cc1nn2c(O)c3c(nc2c1-c1ccc(F)cc1)CCCC3
- percentage of barcode signal found in uninfected mosquitoes (10 µM): 9.19%

SMILES: COc1cc(-c2cc(-c3ccc(S(C)(=O)=O)cc3)cnc2N)ccc1O
- percentage of barcode signal found in uninfected mosquitoes (20 µM): 48.6%

SMILES: CCCCS(=O)(=O)Nc1ccc2cnn(C)c2c1
- percentage of barcode signal found in uninfected mosquitoes (20 µM): 4.19%

SMILES: COc1ccc(C2=NN(C3CCCCCC3)C(=O)[C@@H]3CC=CC[C@H]23)cc1OCCCCOc1ccc(-c2nn[nH]n2)cc1
- percentage of barcode signal found in uninfected mosquitoes (10 µM): 63.6%

SMILES: O=C(NCCc1c[nH]c2ccccc12)c1cc2ccccc2oc1=O
- percentage of barcode signal found in uninfected mosquitoes (10 µM): -1.49%

SMILES: CC1CCCN(C(=O)C(C)Nc2cc(Cl)ccc2N2CCOCC2)C1 (stereo not drawn)
- percentage of barcode signal found in uninfected mosquitoes (20 µM): 15.9%

SMILES: CN(C(=O)c1cc2c(-c3cncnc3)cccc2[nH]1)c1ccccc1
- percentage of barcode signal found in uninfected mosquitoes (10 µM): 66.4%

SMILES: O=C(C(Cc1c[nH]c2ccccc12)NS(=O)(=O)c1ccc(Cl)cc1)N1CCCCC1 (stereo not drawn)
- percentage of barcode signal found in uninfected mosquitoes (10 µM): 62.5%

SMILES: CCN(CC)S(=O)(=O)c1ccc(C(=O)Nc2cc(C)nn2-c2nc(C)c(C)c(=O)[nH]2)cc1
- percentage of barcode signal found in uninfected mosquitoes (20 µM): 66.7%

SMILES: CCc1nc2ccc(Cl)cn2c1C(=O)NCc1ccc(N2CCC(c3ccc(OC(F)(F)F)cc3)CC2)cc1
- percentage of barcode signal found in uninfected mosquitoes (20 µM): 32%

SMILES: Cc1cccc(Cn2ccc(NC(=O)c3ccc4c(c3)OCO4)n2)c1
- percentage of barcode signal found in uninfected mosquitoes (10 µM): 42.9%

SMILES: Cc1cc(Cl)ccc1NC(=O)CCc1ccc(S(=O)(=O)NCC(C)C)cc1
- percentage of barcode signal found in uninfected mosquitoes (20 µM): 0.0223%

SMILES: CNc1nnc(Sc2cnn(-c3ccccc3)c(=O)c2Cl)s1
- percentage of barcode signal found in uninfected mosquitoes (10 µM): 76.3%

SMILES: Cc1cccc(-c2nc(Nc3ccncn3)c3sccc3n2)n1
- percentage of barcode signal found in uninfected mosquitoes (20 µM): 91.4% (active)

SMILES: CC(=O)NCC1CN(c2ccc(-c3ccc(CNCc4cn[nH]n4)cc3)c(F)c2)C(=O)O1 (stereo not drawn)
- percentage of barcode signal found in uninfected mosquitoes (20 µM): 9.84%

SMILES: CN1CCN(S(=O)(=O)c2ccc(-c3ccc4c(Nc5ccc6nn[nH]c6c5)ccnc4c3)cc2)CC1
- percentage of barcode signal found in uninfected mosquitoes (20 µM): 3.18%
